Data from PubChem BioAssay.
Several values for one entry are separate records, joined by “and”; a condition that tells them apart may be missing. Identical values can stand only once. Inconclusive results are not listed. Activity calls are given as the source filed them. Unless noted, the rule behind the calls is not given here.

How the values were obtained:
[1] = system: Hepatitis C virus NS3 helicase; experiment: HCV NS3 helicase inhibitors, primary screen, biochemical, fluorescence polarization, LOPAC1280 library (AID 687035; in the data active = inhibition above about 37%); details: Purified HCV NS3 helicase, Cy5-dT15 ssDNA binding fluorescence polarization; stronger effect = higher value; concentration not given here
[2] = Cy5 fluorescence quenching or enhancement artefacts, artefact control for HCV NS3 helicase inhibitor project, biochemical, LOPAC1280 (AID 687037); details: Cy5-DNA-NS3h complex fluorescence interference counterscreen
[3] = system: Aerobactin synthetase IucA (Klebsiella pneumoniae); experiment: IucA aerobactin synthetase inhibitors, biochemical, Tocris library, absorbance (AID 1345561); details: purified IucA enzyme assay, absorbance (OD) read-out; stronger effect = lower value;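 tested at 8 µM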;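 note: 100% = enzyme without compound and 0% = no enzyme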
[4] = system: Aerobactin synthetase IucA (Klebsiella pneumoniae, hypervirulent); experiment: IucA enzyme inhibition, biochemical, LOPAC library, absorbance readout (AID 1346212); details: IucA enzyme assay, absorbance (OD) readout; stronger effect = lower value;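 tested at 8 µM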;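 note: 100% = no compound wells and 0% = no enzyme wells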
[5] = growth inhibition of DIPG glioma cells, dose response, cell-based, SU-DIPG-XVII, MIPE5.0, CellTiter-Glo, qHTS (AID 1347060; cut-off not given, nearly all actives have AC50 up to about 26 µM); details: SU-DIPG-XVII viability, CellTiter-Glo ATP luminescence
[6] = growth inhibition of DIPG glioma cells, dose response, cell-based, JHH-DIPG-1, MIPE4.0, CellTiter-Glo, qHTS (AID 1347062; cut-off not given, nearly all actives have AC50 up to about 27 µM); details: JHH-DIPG-1 viability, CellTiter-Glo ATP luminescence
[7] = growth inhibition of DIPG glioma cells, dose response, cell-based, SU-DIPG-IV, MIPE4.0, CellTiter-Glo, qHTS (AID 1347063; cut-off not given, nearly all actives have AC50 up to about 30 µM;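 note: compound exposure lasted 48 hours before the viability readout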); details: SU-DIPG-IV viability, CellTiter-Glo ATP luminescence
[8] = growth inhibition of DIPG glioma cells, dose response, cell-based, SU-DIPG-XIII, MIPE5.0, CellTiter-Glo, qHTS (AID 1347064; cut-off not given, nearly all actives have AC50 up to about 23 µM); details: SU-DIPG-XIII viability, CellTiter-Glo ATP luminescence
[9] = viability loss in pontine glioma line – cell-based, SU-DIPG-XXV, MIPE5.0, CellTiter-Glo, qHTS, dose response (AID 1347065; cut-off not given, nearly all actives have AC50 up to about 26 µM;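 note: cells exposed to compound for 48 hours before ATP readout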); details: CellTiter-Glo ATP luminescence
[10] = JHH-DIPG-1 glioma cell viability, MIPE5.0 library, CellTiter-Glo luminescence, qHTS (AID 1347067; cut-off not given, nearly all actives have AC50 up to about 26 µM;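 note: cells exposed to compound for 48 hours before readout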); details: JHH-DIPG-1 glioma viability, CellTiter-Glo ATP luminescence
[11] = SU-DIPG-XXV glioma cell viability, MIPE5.0 library, qHTS (AID 1347068; cut-off not given, nearly all actives have IC50 up to about 30 µM)
[12] = sensitizers of A549 cells to miR-34 induction, primary screen, imaging, A549 dox-inducible miR-34, nuclei and caspase counts (AID 1347080;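 active = compounds whose cell count with miR-34 switched on is under 0.7 times the count with it off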); details: A549 miR-34 inducible, Hoechst nuclei count, 48 h
[13] = phospholipid biosynthesis inhibitors in animal cells, primary screen, cell-based, LOPAC library, screen 4 (AID 1347384); details: phospholipid biosynthesis inhibition screen, at 10 µM
[14] = viability rescue of complex I mutant cybrids, primary screen, cell-based, galactose medium, ATP luminescence (AID 1645843;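 active = z-score of at least 1.8 in each of two replicates, scored against plate mean and spread of sample wells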;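 note: positive z means more ATP and so rescue of galactose-driven cybrid death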); details: complex I mutant cybrid cells, 72 h, stronger effect = higher value
[15] = circadian clock period modulators, cell-based, LOPAC library, luminescence reporter (AID 2774); details: circadian reporter cells, at 7 µM, actives lie on both sides;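 note: values are relative to mean of DMSO wells on each plate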
[16] = differential killing of epithelial or mesenchymal cells, primary screen, imaging, PC-3E GFP, TEM4-18 mCherry, co-culture (AID 1345086;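 active = compounds killing one labelled cell type while sparing the other, by normalised counts and ratio limits, not self-fluorescent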;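 for all read-outs here: cells exposed to compound for 72 h before imaging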;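 for red/green cell ratio (normalised): normalised mesenchymal count divided by normalised epithelial count so high means epithelial killing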); details: imaging cell counts, at 1 µM; for red/green cell ratio (normalised): actives lie on both sides
[17] = target: Mitogen-activated protein kinase 7 (Homo sapiens) (UniProt Q13164); experiment: ERK5 transactivation activators in reporter cells, primary screen, cell-based, HTS (AID 1508626;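 active = luciferase signal above three times the same-plate solvent-only control wells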;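 note: luciferase driven by Gal4-ERK5 fusion binding five Gal4 sites before minimal TATA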); details: HeLa Gal4-ERK5 transactivation, 18 h, at 5 µM, stronger effect = higher value
[18] = growth inhibition of DIPG glioma cells, dose response, cell-based, SU-DIPG-XIII, MIPE4.0, CellTiter-Glo, qHTS (AID 1347061; cut-off not given, nearly all actives have AC50 up to about 37 µM;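 note: cells exposed to compound for 48 hours before readout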); details: SU-DIPG-XIII viability, CellTiter-Glo ATP luminescence
[19] = SU-DIPG-VI glioma cell viability, MIPE4.0 library, CellTiter-Glo luminescence, qHTS (AID 1347066; cut-off not given, nearly all actives have AC50 up to about 30 µM;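 note: cells exposed to compound for 48 hours before readout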); details: CellTiter-Glo ATP luminescence
[20] = liver-stage malaria parasite growth inhibition, primary screen, cell-based, HepG2, luciferase luminescence, HepG2 viability (AID 624349; in the data active = parasite load remaining mostly below about 12%, no sharp cut-off; inactive = mostly above about 10%;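 note: 100% = mean of DMSO negative control wells on the same plate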); details: P. berghei liver stage in HepG2, luciferase luminescence, concentration not given here; parasite load remaining: stronger effect = lower value; viability: measured here: HepG2 viability without parasites
[21] = target: NAD(+) hydrolase SARM1 (Homo sapiens) (UniProt Q6SZW1); experiment: SARM1 TIR NADase inhibitors, cell lysate, NAD-Glo luminescence (AID 1508614;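 active = compound whose remaining NAD level is above about 45 nM, limit read from the data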;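 note: higher remaining NAD means stronger inhibition of SARM1 NADase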); details: SAM-TIR HEK293T lysate NADase, at 1 µM, stronger effect = higher value
[22] = survival rescue of mitochondrial mutant cells in low glucose, primary screen, MELAS cybrids, Rieske KO mouse fibroblasts, CellTiter-Glo (AID 1508586;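 active = mean z-score across replicates of 1.96 or higher in either the MELAS or the Rieske mutant cell line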;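 note: z relative to plate mean and SD of compound and empty wells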)
[23] = stronger effect = lower value, cell number ratio, induced over uninduced
[24] = measured here: relative caspase fold change +Dox/-Dox
[25] = measured here: total cells with miR-34 induction, stronger effect = lower value
[26] = measured here: total cells without miR-34 induction
[27] = measured here: epithelial PC-3E GFP cell survival
[28] = measured here: mesenchymal TEM4-18 mCherry cell survival

Sequence of Mitogen-activated protein kinase 7 (Homo sapiens) (Q13164 whole entry, looked up, the tested form may be a part): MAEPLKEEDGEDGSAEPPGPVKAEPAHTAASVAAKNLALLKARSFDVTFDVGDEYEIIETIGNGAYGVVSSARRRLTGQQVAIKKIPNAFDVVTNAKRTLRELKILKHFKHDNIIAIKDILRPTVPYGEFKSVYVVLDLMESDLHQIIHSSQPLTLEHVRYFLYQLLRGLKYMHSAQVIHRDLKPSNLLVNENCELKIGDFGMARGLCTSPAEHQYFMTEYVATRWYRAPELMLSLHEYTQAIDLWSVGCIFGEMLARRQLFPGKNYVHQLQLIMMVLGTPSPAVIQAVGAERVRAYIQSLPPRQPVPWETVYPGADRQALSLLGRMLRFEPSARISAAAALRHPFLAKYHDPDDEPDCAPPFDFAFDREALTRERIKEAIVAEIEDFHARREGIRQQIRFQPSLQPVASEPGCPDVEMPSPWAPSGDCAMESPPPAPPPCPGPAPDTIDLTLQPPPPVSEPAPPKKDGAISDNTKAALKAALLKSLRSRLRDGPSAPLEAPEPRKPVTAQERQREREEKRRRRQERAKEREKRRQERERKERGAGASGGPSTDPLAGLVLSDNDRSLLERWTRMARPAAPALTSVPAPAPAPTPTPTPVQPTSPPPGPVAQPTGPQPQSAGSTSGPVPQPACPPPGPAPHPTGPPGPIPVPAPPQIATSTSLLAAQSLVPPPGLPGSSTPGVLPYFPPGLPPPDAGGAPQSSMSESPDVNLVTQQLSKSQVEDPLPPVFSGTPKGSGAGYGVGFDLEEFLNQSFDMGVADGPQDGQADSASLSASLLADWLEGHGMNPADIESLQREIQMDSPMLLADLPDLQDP
Sequence of NAD(+) hydrolase SARM1 (Homo sapiens) (Q6SZW1 whole entry, looked up): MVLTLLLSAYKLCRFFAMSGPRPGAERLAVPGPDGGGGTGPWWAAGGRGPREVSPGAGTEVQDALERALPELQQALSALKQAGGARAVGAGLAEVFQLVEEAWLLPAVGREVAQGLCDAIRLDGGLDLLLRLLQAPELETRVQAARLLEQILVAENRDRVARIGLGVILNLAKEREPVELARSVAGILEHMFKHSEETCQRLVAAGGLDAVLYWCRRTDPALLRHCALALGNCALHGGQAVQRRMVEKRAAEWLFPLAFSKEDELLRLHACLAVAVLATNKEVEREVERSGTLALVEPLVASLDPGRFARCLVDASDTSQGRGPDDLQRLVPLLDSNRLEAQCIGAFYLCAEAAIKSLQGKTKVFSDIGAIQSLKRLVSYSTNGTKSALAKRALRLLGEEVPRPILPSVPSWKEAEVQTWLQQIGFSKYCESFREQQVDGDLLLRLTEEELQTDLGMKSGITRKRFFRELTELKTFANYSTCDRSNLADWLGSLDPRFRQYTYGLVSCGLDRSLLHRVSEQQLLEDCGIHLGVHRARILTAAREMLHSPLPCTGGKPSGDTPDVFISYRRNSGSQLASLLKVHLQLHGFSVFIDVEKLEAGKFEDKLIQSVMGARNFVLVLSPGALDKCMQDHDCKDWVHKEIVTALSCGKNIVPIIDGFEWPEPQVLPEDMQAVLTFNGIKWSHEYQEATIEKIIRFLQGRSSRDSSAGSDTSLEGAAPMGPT

## O=C(N[C@H]1CN2CCC1CC2)c1ccc(Cl)cc1
[1]
  inhibition: -1% (inactive)
[2]
  fluorescence ratio (interference): 1 (inactive)
[3]
  remaining activity: 93.4% (inactive)
[4]
  remaining activity: 109% (inactive)
[5]
  outcome: inactive
[6]
  outcome: inactive
[7]
  outcome: inactive
[8]
  outcome: inactive
[9]
  outcome: inactive
[10]
  outcome: inactive
[11]
  outcome: inactive
[12]; stronger effect = lower value
  fold change: 1.07 (inactive)
[12]; [23]
  fold change: 0.932 (inactive)
[12]; [24]
  fold change: 1.52 and 1.27
[12]; [25]
  cell count: 10700 and 8830
[12]; [26]
  cell count: 10000 and 9480
[13]
  outcome: inactive
[14]
  z-score: 0.385 (inactive) and 0.125 (inactive)

## C[C@@H](N)Cc1cnc[nH]1
[15]
  period change: -0.03 h (inactive)
[1]
  inhibition: -1% (inactive)
[2]
  fluorescence ratio (interference): 1 (inactive)
[3]
  remaining activity: 120% (inactive)
[4]
  remaining activity: 105% (inactive)
[12]; stronger effect = lower value
  fold change: 0.943 (inactive)
[12]; [23]
  fold change: 1.02 (inactive)
[12]; [24]
  fold change: 0.922 and 0.657
[12]; [25]
  cell count: 9840 and 7980
[12]; [26]
  cell count: 10400 and 7800
[13]
  outcome: inactive
[14]
  z-score: 0.195 (inactive) and -0.325 (inactive)

## COC(=O)[C@@H]1C[C@H](OC(C)=O)C(=O)[C@H]2[C@@]1(C)CC[C@H]1C(=O)O[C@H](c3ccoc3)C[C@]21C
[16]
  red/green cell ratio (normalised): 1.04 (inactive)
[16]; [27]
  normalised cell number: 0.84
[16]; [28]
  normalised cell number: 0.87
[17]
  luciferase signal: 52 AU (inactive)

## Oc1ccc2c3c1O[C@H]1c4[nH]c5c(c4C[C@@]4(O)[C@@H](C2)N(CC2CC2)CC[C@]314)C[C@@]1(O)[C@H]2Cc3ccc(O)c4c3[C@@]1(CCN2CC1CC1)[C@H]5O4
[15]
  period change: -0.025 h (inactive)
[1]
  inhibition: -2% (inactive)
[2]
  fluorescence ratio (interference): 1 (inactive)
[3]
  remaining activity: 103% (inactive)
[4]
  remaining activity: 120% (inactive)
[18]
  outcome: inactive
[6]
  outcome: inactive
[7]
  outcome: inactive
[19]
  outcome: inactive
[12]; stronger effect = lower value
  fold change: 1.09 (inactive) and 0.956 (inactive)
[12]; [24]
  fold change: 1.04 and 0.836
[12]; [25]
  cell count: 10400 and 9420
[12]; [26]
  cell count: 9540 and 9850
[14]
  z-score: 0.855 (inactive) and 1.22 (inactive)

## CC(CC(C(N)=O)(c1ccccc1)c1ccccc1)N(C)C (stereo not drawn)
[20]
  parasite load remaining: 59.7% (inactive)
  viability: 166%
[16]
  red/green cell ratio (normalised): 0.86 (inactive)
[16]; [27]
  normalised cell number: 1.14
[16]; [28]
  normalised cell number: 0.99
[12]; stronger effect = lower value
  fold change: 0.911 (inactive)
[12]; [24]
  fold change: 5.38
[12]; [25]
  cell count: 11900
[12]; [26]
  cell count: 13000
[21]
  remaining NAD: 10 nM (inactive)
[17]
  luciferase signal: 172 AU (inactive)

## CN1CCC(c2c[nH]c3ccc(O)cc23)CC1
[15]
  period change: -0.16 h (inactive)
[1]
  inhibition: -2% (inactive)
[2]
  fluorescence ratio (interference): 1 (inactive)
[3]
  remaining activity: 116% (inactive)
[4]
  remaining activity: 119% (inactive)
[12]; stronger effect = lower value
  fold change: 1.01 (inactive)
[12]; [23]
  fold change: 0.949 (inactive) and 0.908 (inactive)
[12]; [24]
  fold change: 1.73 and 0.894 and 0.857
[12]; [25]
  cell count: 10800 and 7640 and 9030
[12]; [26]
  cell count: 10700 and 8050 and 9950
[13]
  outcome: inactive
[22]; MELAS cybrid survival, CellTiter-Glo 48 h, stronger effect = higher value
  z-score: -0.212 (inactive)
[22]; Rieske KO mouse fibroblast survival, CellTiter-Glo 72 h
  z-score: -0.062
[14]
  z-score: 0.06 (inactive) and -0.325 (inactive)
